Results as given in PubChem BioAssay.
Values joined by “and” are separate entries in the source; they are usually repeats but may differ in a detail not shown here. Equal values may be shown once.

The molecules below were run on Human papillomavirus type 1a E7 protein (residues 1-88) (assay: HPV1a E7 small-molecule binders, primary screen, biochemical, small-molecule microarray, residues 1-88, 635 nm (AID 1129)). Conditions: small-molecule microarray binding, fluorescence 635 nm; higher = more signal.
`C=CCN(CCCC)C(=O)C(c1cccs1)N(CCOCCO)C(=O)/C=C\C(=O)O` (stereo not drawn) was tested, and the composite z-score was -1.01 and 0.222.
`CC(C)[Si]1(C(C)C)OCc2cc(CCCc3cc4c(c(CCc5ccccc5)n3)[Si](C(C)C)(C(C)C)OC4)nc(CCc3ccccc3)c21` was tested, and the composite z-score was -0.265 and 0.56.
In the case of `O=C1[C@H]2[C@H]3[C@H](O)[C@H](O)CC(=NOCc4ccccc4)[C@H]3CC[C@H]2C(=O)N1Cc1ccccc1`, the composite z-score is reported as -0.137.
With `C=CCN(C(=O)C1N(CCOCCO)C(=O)C2C(C(=O)O)C3C=CC21O3)c1ccc(OC)cc1` (stereo not drawn) the composite z-score was -1.57 and -1.78.
With `C=CCN(CCCCC)C(=O)C(c1cccs1)N(C(=O)/C=C\C(=O)O)c1c(Cl)cccc1CO` (stereo not drawn) the composite z-score was -0.682 and -0.485.
For `C=C[C@@H](OC)[C@H](O)c1ccc(OCCO)cc1`, the composite z-score was -0.875 and -0.95.
Molecule `CC(=O)OC[C@H]1O[C@H](C#CC(C)(C)C)C=C[C@@H]1OC(C)=O` has a composite z-score of 0.996.
With `C[N+](C)(C)CCCCCCNC(=O)[C@H]1C[C@H]2C(=O)N[C@@H](CCCC[N+](C)(C)C)C(=O)N2[C@H]1c1ccc(O)cc1` the composite z-score was -0.558 and -0.643.
`COc1ccc(-c2ccc3c(n2)CCCN3CC(O)CN2CCCc3nc(-c4ccc(Br)cc4)ccc32)cc1` (stereo not drawn) was tested, and the composite z-score was 0.601 and 0.387.
`CC(CO)N1C(=O)[C@@H]2C3C(=O)OCCC=C[C@H]3OC23C=CCN(Cn2nnc4ccccc42)C(=O)[C@@H]13` (stereo partly drawn) was tested, and the composite z-score was -0.66 and 0.136.
In the case of `C[C@@]1([C@@H](NC(=O)Cc2ccccc2)c2ccc(-c3ccccc3)cc2)C[C@H]1C1CCCCC1`, the composite z-score is reported as 1.18 and 1.08 and 0.987.
In the case of `C=CCN(CCCC)C(=O)C(c1cccs1)N(C(=O)/C=C\C(=O)O)c1c(Cl)cccc1CO` (stereo not drawn), the composite z-score is reported as -0.925 and -1.1.
`C=C[C@@H](C)[C@@H](O)c1ccc(OCCO)cc1` was tested, and the composite z-score was -0.66 and -0.875.
